{"source": "PubChem BioAssay AID1851", "about": "(National Center for Advancing Translational Sciences (NCATS), 2009)", "note": "The whole screen tested about 16,000 compounds, of which about 5,100 (32%) were called active. Not shown: some 25% with an inconclusive outcome. The list shows a part of the results. Values without a mark were called inactive. Calls come from the whole dose curve; as a rule, active = well fitted curve in the direction sought with a large enough effect; inconclusive = small, poorly fitted or top-dose-only effect, or effect the other way; inactive = no such curve, though single readings can be large or run the other way. % is set by controls: 0 for no effect and ±100 for the full control effect.", "data": [{"target": "Cytochrome P450 3A4 (Homo sapiens) (UniProt P08684)", "sequence (P08684 whole entry, looked up)": "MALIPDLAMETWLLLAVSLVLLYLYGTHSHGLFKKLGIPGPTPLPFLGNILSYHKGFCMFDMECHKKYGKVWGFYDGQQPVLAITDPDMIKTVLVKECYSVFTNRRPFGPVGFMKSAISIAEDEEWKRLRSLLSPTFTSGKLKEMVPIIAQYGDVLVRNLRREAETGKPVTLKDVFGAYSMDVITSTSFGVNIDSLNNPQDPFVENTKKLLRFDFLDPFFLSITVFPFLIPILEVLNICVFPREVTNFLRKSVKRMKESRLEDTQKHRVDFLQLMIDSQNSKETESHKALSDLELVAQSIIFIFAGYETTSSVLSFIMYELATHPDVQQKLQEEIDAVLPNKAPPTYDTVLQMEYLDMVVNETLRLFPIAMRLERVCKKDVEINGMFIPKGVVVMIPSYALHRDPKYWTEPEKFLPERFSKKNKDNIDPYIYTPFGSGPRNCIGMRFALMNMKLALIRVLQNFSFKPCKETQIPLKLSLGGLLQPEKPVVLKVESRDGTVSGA", "assay": "Cytochrome panel assay with activity outcomes", "details": "recombinant CYP, pro-luciferin dealkylation, luminescence, p450-cyp3a4; series mostly up to 57.1 µM; activity, negative = inhibition: at the top concentration", "values": [{"smiles": "O=C(O)CN1CCN(Cc2ccc(F)cc2Cl)C1=O", "AC50": "2.24 µM (active)"}, {"smiles": "CCN1C(=O)[C@H]2[C@H]3[C@H](O)[C@H](O)C/C(=N/O[C@@H](C)c4cn([C@H]5COC[C@H]5O)nn4)[C@@H]3CC[C@@H]2C1=O", "activity, negative = inhibition": "-18.4% [at 11.4 µM]"}, {"smiles": "Cc1cc(C)c(S(=O)(=O)Nc2ccccc2C(F)(F)F)c(C)c1", "AC50": "2.51 µM (active)"}, {"smiles": "c1ccc(Nc2ncncc2-c2ccoc2)cc1", "AC50": "2 µM (active)"}, {"smiles": "O=C(NCc1ccccc1)C(c1ccc(F)cc1)N(Cc1ccco1)C(=O)c1ccccn1", "note": "(centres undefined)", "AC50": "2.24 µM (active)"}, {"smiles": "FC(F)(F)c1nnc(-c2ccccc2)nc1Sc1ccccc1", "AC50": "inactive"}, {"smiles": "Cc1cc(C)nc(NN2C(=O)/C(=C/c3ccccc3)SC2=S)n1", "activity, negative = inhibition": "-9.13%"}, {"smiles": "Cc1ccc(COc2coc(CO)cc2=O)cc1", "activity, negative = inhibition": "-20.6%"}, {"smiles": "CCOC(=O)C1=NNC2(c3ccc(Cl)cc3)C(=O)N(c3cc(C)cc(C)c3)C(=O)C12", "note": "(centres undefined)", "AC50": "2.24 µM (active)"}, {"smiles": "O=[N+]([O-])c1ccc(NN=C2c3ccccc3Cc3ccccc32)c([N+](=O)[O-])c1", "activity, negative = inhibition": "-5.06% [at 11.4 µM]"}, {"smiles": "CSc1nc2c(c(C(F)(F)F)n1)CC(C)CC2", "note": "(centres undefined)", "activity, negative = inhibition": "-5.33%"}, {"smiles": "CCCN(CCO)Cc1ccc(F)c(Br)c1", "activity, negative = inhibition": "-0.689%"}, {"smiles": "CS(=O)(=O)Nc1cccc(-c2cncnc2Nc2ccc(F)cc2)c1", "AC50": "0.316 µM (active)"}, {"smiles": "Cc1ccc2[nH]c(=O)c(NC(N)=S)nc2c1", "activity, negative = inhibition": "-26.7%"}, {"smiles": "COc1ccc2cc3cc(C(=O)NCc4ccc5c(c4)OCO5)oc3nc2c1", "AC50": "0.708 µM (active)"}, {"smiles": "CN(C)S(=O)(=O)c1ccc(NC(=O)COC(=O)c2ccccn2)cc1", "activity, negative = inhibition": "-17.6%"}, {"smiles": "OCCNc1nc2ccccc2[nH]1", "activity, negative = inhibition": "-4.38%"}, {"smiles": "C=CCNC(=O)/C(=C\\C=C\\c1ccccc1)NC(=O)c1ccc(OCCCC)cc1", "AC50": "8.91 µM (active)"}, {"smiles": "COc1ccc(-n2c(N)c(C(=O)NCc3ccco3)sc2=S)cc1", "AC50": "25.1 µM (active)"}, {"smiles": "O=C1C=CC(=Nc2cccc3c(N=C4C=CC(=O)O4)cccc23)O1", "activity, negative = inhibition": "-24.5% [at 11.4 µM]"}, {"smiles": "C=CCN1C(=O)CN=C1Nc1ccccc1", "activity, negative = inhibition": "-22.2%"}, {"smiles": "CCOc1c2ccc(C(=O)NCCc3cccs3)cc2nn1CC", "activity, negative = inhibition": "-0.473% [at 2.29 µM]"}, {"smiles": "CO[C@@H]1COC(=O)[C@H]2CCCN2C(=O)[C@@H](C)COC(=O)C/C=C\\[C@H]1C", "activity, negative = inhibition": "-15.8% [at 11.4 µM]"}, {"smiles": "C/C(=N/OC(=O)c1cccc(Cl)c1)c1nccs1", "activity, negative = inhibition": "5.02%"}, {"smiles": "Cc1ccccc1-c1cncnc1Nc1ccccc1", "AC50": "0.631 µM (active)"}, {"smiles": "O=C(Nc1ccccc1N1CCN(C(=O)c2ccccc2)CC1)c1cc(Br)ccc1Cl", "AC50": "3.55 µM (active)"}, {"smiles": "O=C(O)CC12C[C@H]3C[C@@H](CC(O)(C3)C1)C2", "activity, negative = inhibition": "-10.4% [at 11.4 µM]"}, {"smiles": "CCOC(=O)C1=C(CSc2nc3ccccc3s2)NC(=O)NC1c1cccc([N+](=O)[O-])c1", "note": "(centres undefined)", "AC50": "6.31 µM (active)"}, {"smiles": "Cn1c(C(F)(F)F)nc2c(=O)oc3ccccc3c21", "activity, negative = inhibition": "-20.1%"}, {"smiles": "O=C(CCN1C(=O)c2cccc3cccc(c23)C1=O)N1CCN(Cc2ccc3c(c2)OCO3)CC1", "AC50": "1 µM (active)"}, {"smiles": "CCOc1cc(C)c(S(=O)(=O)Nc2ccc3cn[nH]c3c2)cc1C", "AC50": "0.316 µM (active)"}, {"smiles": "CON1C(=O)C(=O)N(OC)C2CCCCC21", "note": "(centres undefined)", "activity, negative = inhibition": "2.41%"}, {"smiles": "COc1ccccc1OCC(=O)NNC(=O)c1cnccn1", "activity, negative = inhibition": "16% [at 2.29 µM]"}, {"smiles": "O=C(O)c1cc2c(o1)CCC/C2=N\\O", "activity, negative = inhibition": "-14.2%"}, {"smiles": "C=CCn1c(SCc2ccc(C(=O)Nc3ccccc3)cc2)nnc1-c1ccccc1", "AC50": "4.47 µM (active)"}, {"smiles": "CCc1ccc(N(C(=O)c2csnn2)C(C(=O)NC(C)(C)C)c2ccncc2)cc1", "note": "(centres undefined)", "AC50": "3.98 µM (active)"}, {"smiles": "COC(=O)[C@@]1(Cc2ccccc2)[C@H]2c3cc(C(=O)N4CCCC4)n(CCc4ccccn4)c3C[C@H]2CN1C(=O)c1ccccc1", "AC50": "2 µM (active)"}, {"smiles": "CC(=O)N1CCC2(CCCN(c3ncccn3)C2)CC1", "activity, negative = inhibition": "5.39%"}, {"smiles": "Clc1ccc(CSc2nnc(-c3sccc3-n3cccc3)o2)cc1", "AC50": "6.31 µM (active)"}, {"smiles": "O=C(O)C[C@H](S)C(=O)O", "activity, negative = inhibition": "-4.75% [at 11.4 µM]"}, {"smiles": "CC(c1ccc(Cl)cc1)n1c(-c2ccc3ccccc3n2)n[nH]c1=S", "note": "(centres undefined)", "AC50": "7.94 µM (active)"}, {"smiles": "Cc1c(NC(=O)CSc2nnnn2C)c(=O)n(-c2ccccc2)n1C", "activity, negative = inhibition": "-2.31% [at 2.29 µM]"}, {"smiles": "NCCSc1nc(-c2ccccc2)c(-c2ccccc2)o1", "activity, negative = inhibition": "-23.1% [at 11.4 µM]"}, {"smiles": "CCn1c(CCCc2nc3c([nH]2)c(=O)n(C)c(=O)n3C)nc2c1c(=O)n(C)c(=O)n2C", "activity, negative = inhibition": "-26.8% [at 11.4 µM]"}, {"smiles": "CN(C)C[C@H]1CCC2=C(C1=O)C(c1ccc(Cl)c(Cl)c1)C1=C(CC[C@H](CN(C)C)C1=O)O2", "AC50": "0.398 µM (active)"}, {"smiles": "c1cnc(Nc2nc(-c3ccc4ccccc4c3)cs2)nc1", "activity, negative = inhibition": "-2.2%"}, {"smiles": "CCCCCCCCCCCCC/C=C\\[C@@H](O)[C@@H](N)CO", "activity, negative = inhibition": "-9.6%"}, {"smiles": "CCN(CC)CCOC(=O)c1c(C)n(C)c2ccc(OC)cc12", "activity, negative = inhibition": "-23.9%"}, {"smiles": "Cc1ccc2nc(NC(=O)COC(=O)CSc3nc(C)cc(C)n3)sc2c1", "activity, negative = inhibition": "21.9%"}]}]}
